Most compounds without a hit are left out; they make up all but 1% or so of the library.
RGS4 inhibitor: inhibitors of human regulator of G protein signaling 4 | 390,000 compounds, 0.039% hits | Transcreener GDP fluorescence polarization, RGS4-accelerated GTP hydrolysis | Potency, µM (series often up to 114 µM), actives largely listed as inhibitors | P49798; also: nearly all actives have a fitted effect of over 75% in size
Target sequence (P49798 whole entry, looked up): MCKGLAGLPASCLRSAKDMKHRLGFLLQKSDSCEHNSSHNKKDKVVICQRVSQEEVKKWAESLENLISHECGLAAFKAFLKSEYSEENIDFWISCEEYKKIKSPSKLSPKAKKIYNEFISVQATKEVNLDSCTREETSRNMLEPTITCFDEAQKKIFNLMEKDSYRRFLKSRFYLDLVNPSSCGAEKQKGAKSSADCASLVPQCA
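MLSMR compounds (23 nl, pin-transferred) preincubated 10 min at room temperature with a 500nM (2x) first reagent, then RGS4 at 900nM (2x) plus Transcreener GDP mix added; fluorescence polarization (620/688 nm) read before and after 90 min at 30 °C.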
Eya2 phos inh: blocks the phosphatase activity of human Eya2. O00167. recombinant Eya2, OMFP fluorescence dephosphorylation (OMFP is methylfluorescein phosphate). Potency, µM (top dose mostly 76.9 µM), hits mostly inhibitors. 330,000 compounds, 0.006% hits. AID 488837
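Eya2 protein (added as 0.2 uM solution) was preincubated with compound for 10 min at ambient temperature in 50 mM HEPES pH 7.5, 50 mM NaCl, 5 uM MgCl2, 0.05% BSA, 1 mM DTT. OMFP (added at 50 uM) then reacted 10 min; fluorescence read at 485/525 nm.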
GALK inh: inhibitors of human galactokinase. Potency, µM (doses to about 57.5 µM), usual class: inhibitors. AID 1868. Purified GALK, Kinase-Glo residual ATP luminescence. 270,000 compounds, 0.007% hits
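Kinase-Glo Plus luminescence measured ATP left after a 1 h room-temperature reaction. The reaction used 5 nM GALK, 100 uM galactose and 35 uM ATP at pH 8.0 (20 mM HEPES, 5 mM MgCl2, 60 mM NaCl, 1 mM DTT, 0.01% BSA).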
USP2a inh: inhibitors of human ubiquitin-specific protease USP2a. USP2 core, Ub-CHOP2 coupled fluorogenic reporter, 485/531. Potency, µM (titrated, usually from 38.3 µM), hits mostly inhibitors. O75604. 330,000 compounds, 0.01% hits. AID 463254
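USP2 core (10nM final) preincubated 30min RT with compound in 20mM Tris-HCl pH 8.0, 2mM CaCl2, 2mM beta-mercaptoethanol, 0.05% CHAPS; 25nM Ub-CHOP2 plus 25nM reporter substrate added, fluorescence (Ex485/Em531) read after 60min.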
TrxR1 substrate: substrates of rat thioredoxin reductase 1. AID 588456. Potency, µM (highest dose often 114 µM). 390,000 compounds, 0.01% hits. purified TrxR1 substrate turnover, NADPH consumption readout; also: nearly all actives have a fitted effect of over 50% in size
Target sequence (O89049 whole entry, looked up): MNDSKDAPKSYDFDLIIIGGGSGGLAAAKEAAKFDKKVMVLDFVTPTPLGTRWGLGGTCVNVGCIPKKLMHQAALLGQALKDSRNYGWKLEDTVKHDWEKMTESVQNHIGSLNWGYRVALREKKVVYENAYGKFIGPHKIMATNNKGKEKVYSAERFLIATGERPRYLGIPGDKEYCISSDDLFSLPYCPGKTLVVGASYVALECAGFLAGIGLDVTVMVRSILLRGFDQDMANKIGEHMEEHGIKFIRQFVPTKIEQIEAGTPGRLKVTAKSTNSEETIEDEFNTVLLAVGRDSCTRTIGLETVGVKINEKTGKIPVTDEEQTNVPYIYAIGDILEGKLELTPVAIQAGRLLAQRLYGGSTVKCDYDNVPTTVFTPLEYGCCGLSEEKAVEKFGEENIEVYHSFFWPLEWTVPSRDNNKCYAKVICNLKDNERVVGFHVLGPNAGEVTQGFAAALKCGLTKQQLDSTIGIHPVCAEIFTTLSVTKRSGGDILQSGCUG
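Rat TrxR1, dispensed at 90 nM, was prereduced with 400 uM NADPH (final) for 5 min at ~22 deg C, then incubated with compound 15 min before 400 uM selenite. A first-read NADPH fluorescence drop versus no-compound background flagged substrates.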
TrxR1 inh: rat TrxR1 inhibition; O89049; recombinant rTrxR1, NADPH fluorescence consumption, selenite substrate; Potency, µM (top dose mostly 114 µM), most hits filed as inhibitors; 390,000 compounds, 1% hits; AID 588453; also: nearly all actives have a fitted effect of over 65% in size
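Rat TrxR1 (90 nM in the dispensed reagent) was pre-reduced with 400 uM NADPH for 5 min at room temperature, then incubated with compound for 15 min. After 400 uM selenite was added, NADPH fluorescence (Ex 340/Em 450 nm) was followed for 8 min.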
Hits are given with their value; – = inactive; ? = inconclusive; · = not tested or not shown; ! = a repeat was not active; [ ] = dose if it differs, or a comment. Calls follow the shape of the dose curve; as a rule, active = well fitted curve in the direction sought with a large enough effect; inconclusive = small, poorly fitted or top-dose-only effect, or another doubt; inactive = no such curve, though single readings can be large; an effect the other way counts as inactive or inconclusive.

SMILES	RGS4 inhibitor	Eya2 phos inh	GALK inh	USP2a inh	TrxR1 substrate	TrxR1 inh
C=CCCC1CN(Cc2ccco2)S(=O)(=O)c2c(F)cccc2O1 (stereo not drawn)	–	·	·	·	–	39.8µM
COC(=O)C1=C(C)N(c2ccc(OC)c(OC)c2)C(=O)/C1=C\c1ccco1	–	–	–	–	–	28µM
CS(=O)(=O)c1nc(-c2ccc(F)cc2)cc(C(F)(F)F)n1	?	–	–	–	–	18µM
Cc1cc(/C=C2\C=Cc3ccccc32)cc(C)c1[N+](=O)[O-]	·	·	·	·	–	20µM
O=C(Cc1ccc(OCCCc2ccccc2)cc1)NO	·	·	·	·	–[0.0914 µM]	–
N[C@]1(C(=O)O)CCc2cc(P(=O)(O)O)ccc21	–	·	·	·	·	·
O=C(c1ccco1)N1CCN(C(=O)c2ccc(-c3ccc([N+](=O)[O-])cc3)o2)CC1	?	–	·	–	–	7.08µM
COc1ccc(C2C(CC(=O)O)=C(O)C(=O)N2c2ccccc2)cc1 (stereo not drawn)	–	–	–	–	–	32µM
CC(C)COc1ccc(CC(=O)NO)cc1	·	·	·	·	–	–
Cc1nc(NCC(=O)c2c[nH]c3ccccc23)sc1C	·	·	·	·	–	–
CC(=NNC(=S)SCc1ccccc1)c1ccccn1	?	·	·	·	–	?
COc1cc(/C=C2\C(=O)N(c3ccccc3)N=C2C)ccc1Oc1ccc([N+](=O)[O-])cc1[N+](=O)[O-]	–	–	–	–	–	?
O=C(Nc1ccccc1C(=O)N/N=C/c1ccco1)c1ccccc1Cl	–	–	·	–	–	–
CC(C)(C)n1ncc2c(=O)n(Cc3ccc(Cl)c(C(F)(F)F)c3)cnc21	·	·	·	·	–	–
CC1(C)OB(c2cnc(C#N)nc2)OC1(C)C	·	·	·	·	–	–
Cn1c(NC(=O)/C=C/c2ccco2)cc(=O)n(C)c1=O	–	–	–	–	–	?
O=C(CN(CCc1ccccc1)C(=O)Cn1nnc(-c2cccs2)n1)NCc1ccco1	–	–	–	–	–	50.1µM
c1coc(CNc2nc[n+]3c4c2ncn4CC3)c1	–	·	·	·	–	–
O=C(CCCN1C(=O)/C(=C\c2ccco2)SC1=S)Nc1ccc(O)cc1C(=O)O	?	–	–	?	–	50µM
Cc1ccc(S(=O)(=O)c2ncccc2N)cc1	–	–	–	–	–[2.29 µM]	–[2.29 µM]
O=S(=O)(NC(=S)NC1CCCCC1)c1ccc(Br)cc1	–	–	–	–	–	2.82µM
O=C(c1ccc([N+](=O)[O-])cc1)N1CCN(C(=O)c2ccco2)CC1	–	–	–	–	–	–
CCN(C(=O)COC(=O)/C=C/c1ccc(C)o1)c1c(N)n(Cc2ccccc2)c(=O)[nH]c1=O	–	–	·	–	–	40µM
Cc1cc(Cl)n2c(nc3ccccc32)c1C#N	–	–	–	–	–	7.1µM
Nc1nc(Cl)nc2c1ncn2[C@@H]1O[C@H](COP(=O)(O)OP(=O)(O)OP(=O)(O)O)[C@H](O)[C@H]1O	·	·	·	·	·	–
SMILES	RGS4 inhibitor	Eya2 phos inh	GALK inh	USP2a inh	TrxR1 substrate	TrxR1 inh
Cc1ccc2c(/C=C/c3c[nH]c4ccccc34)ccnc2c1C	·	·	·	·	–	–
CCCCC/C=C\C[C@H](O)/C=C/C=C\C/C=C\CCCC(=O)O	–	·	·	·	·	·
CCC(=O)Nc1cccc(NC(=S)NC(=O)c2ccc(C)cc2)c1	–	–	–	–	–	?
Cc1ccc(S(=O)(=O)N/N=C/c2ccc(O)c(O)c2)cc1[N+](=O)[O-]	–	–	–	–	–	11.2µM
CCN(CC)c1ccc(/C=C2/SC(=O)N(C(C)C)C2=O)o1	?	–	–	–	–	3.16µM
COc1cccc(NC(=O)c2ccc(-c3ccccc3[N+](=O)[O-])o2)c1	–	–	–	–	–	16µM
COc1ccc(NC(=O)c2cc(-c3ccc(C)o3)nc3ccccc23)cc1OC	?	–	–	–	–	28.2µM
CC(C)(C)OC(=O)N[C@@H](Cc1ccccc1)c1nnc(S(=O)(=O)Cc2cccc(F)c2)o1	?	–	–	–	–	0.63µM
CN(Cc1ccccc1)/[N+]([O-])=N/Oc1ccc([N+](=O)[O-])cc1[N+](=O)[O-]	·	·	·	·	–	2.8µM
CC1(C)Cc2c(c(-c3ccco3)nc3sc4c(NCCCO)ncnc4c23)CO1	?	–	·	–	–	7.94µM
O=C(NC(=S)Nc1cccnc1)c1ccccc1	–	–	–	–	–	–
C=CCNC1=C(Cl)C(=O)N(c2ccccc2Cl)C1=O	–	–	–	–	–	25µM
N=c1c[n+](N2CCOCC2)[n-]o1	19µM!	–	–	–	–	?
Cc1cc2nc3c(nc2cc1C)C(O)=C3O	–	–	–	–	–	2.5µM
CCNc1nc(NCC)nc(N/N=C/c2ccc([N+](=O)[O-])o2)n1	–	–	–	–	–	45µM
COc1ccccc1C(=O)Nc1nc2n(n1)C(c1ccc(F)cc1)C=C(c1ccc(Cl)cc1)N2 (stereo not drawn)	–	·	·	·	–	–
CCc1ccccc1N1CSC2=C(C#N)C(c3cc(OC)c(OC)cc3OC)CC(=O)N2C1 (stereo not drawn)	?	–	–	–	–	?
CC(=O)OCCNc1cc(Sc2nc3ccccc3[nH]2)c2nonc2c1[N+](=O)[O-]	?	–	–	–	–	–[11.4 µM]
COc1ccc(/C=C2\C(=O)N(c3c(Cl)cc(Cl)cc3Cl)N=C2NC(=O)c2cccc([N+](=O)[O-])c2)cc1	?	–	–	–	–	4.5µM
O=C1CCc2cc(-c3csc(-c4ccc(O)cc4)n3)ccc2N1	·	·	·	·	–	–
CC(Sc1nnc(-c2cccs2)n1-c1ccccc1)C(=O)NCc1ccco1 (stereo not drawn)	–	–	–	–	–	–
COc1ccc2[nH]c(C)cc2c1	·	·	·	·	–	–
O=C(CN1CCN(c2ccc(Cl)cc2)CC1)c1ccc2c(c1)OCO2	–	–	–	–	–	?
CN1CCN(CCCN2c3ccccc3Sc3ccc(C(F)(F)F)cc32)CC1	19µM!	–	–	–	–	?
CC(=O)c1cnc(N(C)C)s1	–	–	–	–	–	–
SMILES	RGS4 inhibitor	Eya2 phos inh	GALK inh	USP2a inh	TrxR1 substrate	TrxR1 inh
CSc1nc(N)c2ncn([C@@H]3O[C@H](COP(=O)(O)OP(=O)(O)OP(=O)(O)O)[C@@H](O)[C@H]3O)c2n1	12µM!	–	·	·	–	–
CCOc1cccc(C(=O)NC(=S)Nc2cccc(NC(=O)c3ccccc3Cl)c2)c1	–	–	–	–	–	–
CCCCC1=CC2=C(c3ccco3)C(=O)C(C)(OC(=O)c3ccc(OC)cc3)C(=O)C2=CN1Cc1ccccc1 (stereo not drawn)	–	–	–	–	–	45µM
Cc1ccc(/C=c2\s/c(=C(/C#N)C(=O)N3CCCC3)n(Cc3ccco3)c2=O)s1	–	–	–	–	–	25µM
CCOC(=O)/C(=C\c1ccc([N+](=O)[O-])o1)NC(=O)c1ccccc1	–	–	–	–	–	7.94µM
CC(=O)NC1=C(C#N)CCC1	·	·	·	·	–	–[0.0914 µM]

Assay outcomes deposited in PubChem BioAssay by National Center for Advancing Translational Sciences (NCATS).
